Measurements taken from PubChem BioAssay (Tox21).
Results filed as inconclusive are left out. Where a call stands in place of a potency, no number is given. Activity calls are given as the source filed them. Unless noted, the call rests on the fitted dose curve; in most records, active means well fitted curve in the direction sought with a large enough effect in the repeat runs; inconclusive means weak or mixed curves; inactive means no such curve, though single readings can be large; an effect the other way counts as inactive or inconclusive.

How the values were obtained:
[1] = qHTS assay to identify small molecule antagonists of the glucocorticoid receptor (GR) signaling pathway - cell viability counter screen (AID 720693); further: nearly all actives have a fitted effect of over 55% in size
[2] = qHTS assay for identifying genotoxic compounds that show differential cytotoxicity against isogenic chicken DT40 cell lines with known DNA damage response pathways - wild type cell line (AID 743012); further: nearly all actives have a fitted effect of over 60% in size; further: potency means the concentration at half of the fitted maximal effect
How it was run: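 Cytotoxicity in repair-proficient parental chicken DT40 cells serves as the comparator for Rad54/Ku70- and Rev3-deficient lines. Cells were exposed to compounds for 40 h at 37 C/5% CO2, and ATP-based luminescence (CellTiter-Glo) measured viability.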

[3] = qHTS assay for identifying genotoxic compounds that show differential cytotoxicity against isogenic chicken DT40 cell lines with known DNA damage response pathways - Rev3 mutant cell line (AID 743014); further: nearly all actives have a fitted effect of over 55% in size; further: potency means the concentration at half of the fitted maximal effect
[4] = qHTS assay for identifying genotoxic compounds that show differential cytotoxicity against isogenic chicken DT40 cell lines with known DNA damage response pathways - Rad54/Ku70 mutant cell line (AID 743015); further: nearly all actives have a fitted effect of over 60% in size; further: potency means the concentration at half of the fitted maximal effect
[5] = qHTS assay to identify small molecule antagonists of the androgen receptor (AR) signaling pathway - cell viability counter screen (AID 743033; further: nearly all actives have a fitted effect of over 45% in size)
[6] = qHTS assay to identify small molecule antagonists of the androgen receptor (AR) signaling pathway using the MDA cell line - cell viability counter screen (AID 743041; further: nearly all actives have a fitted effect of over 45% in size)
How it was run: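 qHTS viability read-out; MDA-kb2 AR-luc; R1881-stimulated; 16 h exposure at 37C, 0% CO2; CellTiter-Fluor, 30 min; fluorescence intensity.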

[7] = qHTS assay to identify small molecule antagonists of the thyroid receptor (TR) signaling pathway - cell viability counter screen (AID 743064); further: nearly all actives have a fitted effect of over 50% in size; further: potency means the concentration at half of the fitted maximal effect
How it was run: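 Compounds were tested on GH3.TRE-Luc cells in the presence of T3 at 1 nM final. Following 23.5 h at 37 °C, cell viability was quantified by CellTiter-Fluor.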

[8] = qHTS assay to identify small molecule antagonists of the thyroid receptor (TR) signaling pathway (AID 743065); further: nearly all actives have a fitted effect of over 55% in size; further: potency means the concentration at half of the fitted maximal effect
How it was run: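 GH3.TRE-Luc rat pituitary cells carrying two TR response elements driving luciferase were plated for 4 h, given compound plus 1 nM T3 (final), and incubated 23.5 h at 37 C. ONE-Glo luminescence measured reporter inhibition; CellTiter-Fluor fluorescence tracked cytotoxicity.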

[9] = test system: thyroid hormone receptor (rat, GH3 cells); experiment: qHTS assay to identify small molecule agonists of the thyroid receptor (TR) signaling pathway (AID 743066; calls by dose curve)
[10] = target: Estrogen receptor (Homo sapiens) (UniProt P03372); experiment: qHTS assay to identify small molecule antagonists of the estrogen receptor alpha (ER-alpha) signaling pathway (AID 743069; active means well fitted curve in the direction sought with a large enough effect in the signal ratio in the repeat runs, not every such curve was filed as active; the % refers to the signal ratio)
Chain of Estrogen receptor (Homo sapiens) (P03372 whole entry, looked up): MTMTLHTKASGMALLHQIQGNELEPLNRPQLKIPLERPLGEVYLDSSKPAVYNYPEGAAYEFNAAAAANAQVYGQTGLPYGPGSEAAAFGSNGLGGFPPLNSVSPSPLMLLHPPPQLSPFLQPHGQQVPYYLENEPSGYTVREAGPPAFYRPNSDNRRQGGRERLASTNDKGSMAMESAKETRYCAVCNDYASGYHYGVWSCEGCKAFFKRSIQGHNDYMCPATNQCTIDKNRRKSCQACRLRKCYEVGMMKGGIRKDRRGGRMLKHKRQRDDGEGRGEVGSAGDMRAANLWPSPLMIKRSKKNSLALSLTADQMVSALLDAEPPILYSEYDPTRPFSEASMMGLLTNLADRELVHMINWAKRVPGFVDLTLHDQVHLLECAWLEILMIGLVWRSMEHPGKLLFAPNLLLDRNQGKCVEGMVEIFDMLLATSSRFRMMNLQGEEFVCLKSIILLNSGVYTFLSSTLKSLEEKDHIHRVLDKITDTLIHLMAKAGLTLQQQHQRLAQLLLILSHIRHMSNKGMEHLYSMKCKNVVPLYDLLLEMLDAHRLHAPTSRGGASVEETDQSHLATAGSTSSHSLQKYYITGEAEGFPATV
How it was run: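 Screening used a UAS-driven beta-lactamase reporter integrated into HEK293 cells expressing ER-alpha, stimulated with 17beta-estradiol alongside test compounds over 18 hr at 37C; signal came from LiveBLAzer B/G FRET fluorescence.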

[11] = qHTS assay to identify small molecule antagonists of the estrogen receptor alpha (ER-alpha) signaling pathway - cell viability counter screen (AID 743074; calls by dose curve; further: nearly all actives have a fitted effect of over 45% in size)
[12] = target: Estrogen receptor (Homo sapiens) (UniProt P03372); experiment: qHTS assay to identify small molecule agonists of the estrogen receptor alpha (ER-alpha) signaling pathway (AID 743075; calls by dose curve)
[13] = target: Estrogen receptor (Homo sapiens) (UniProt P03372); experiment: qHTS assay to identify small molecule agonists of the estrogen receptor alpha (ER-alpha) signaling pathway using the BG1 cell line (AID 743079); further: nearly all actives have a fitted effect of over 20% in size
[14] = qHTS assay to identify small molecule antagonists of the estrogen receptor alpha (ER-alpha) signaling pathway using the BG1 cell line (AID 743080; calls by dose curve;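 further: BG1 cells stimulated with 17beta-estradiol alongside compound; series mostly up to about 70 µM; nearly all actives have a fitted effect of over 25% in size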)
How it was run: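 Luminescence from a 4×ERE-luciferase reporter in BG1-Luc-4E2 cells served as read-out. Cells, pre-cultured 5 days in stripped-serum phenol-red-free medium, were exposed to compound with 17beta-estradiol co-stimulation for 21.5 h at 37 C.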

[15] = qHTS assay to identify small molecule antagonists of the estrogen receptor alpha (ER-alpha) signaling pathway using the BG1 cell line - cell viability counter screen (AID 743081);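 further: compound given together with 17beta-estradiol as the ER stimulus; series mostly up to about 70 µM; nearly all actives have a fitted effect of over 45% in size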
[16] = target: Aromatase (Homo sapiens) (UniProt P11511); experiment: qHTS assay to identify aromatase inhibitors (AID 743083); further: series mostly up to about 70 µM; nearly all actives have a fitted effect of over 55% in size
Chain of Aromatase (Homo sapiens) (P11511 whole entry, looked up): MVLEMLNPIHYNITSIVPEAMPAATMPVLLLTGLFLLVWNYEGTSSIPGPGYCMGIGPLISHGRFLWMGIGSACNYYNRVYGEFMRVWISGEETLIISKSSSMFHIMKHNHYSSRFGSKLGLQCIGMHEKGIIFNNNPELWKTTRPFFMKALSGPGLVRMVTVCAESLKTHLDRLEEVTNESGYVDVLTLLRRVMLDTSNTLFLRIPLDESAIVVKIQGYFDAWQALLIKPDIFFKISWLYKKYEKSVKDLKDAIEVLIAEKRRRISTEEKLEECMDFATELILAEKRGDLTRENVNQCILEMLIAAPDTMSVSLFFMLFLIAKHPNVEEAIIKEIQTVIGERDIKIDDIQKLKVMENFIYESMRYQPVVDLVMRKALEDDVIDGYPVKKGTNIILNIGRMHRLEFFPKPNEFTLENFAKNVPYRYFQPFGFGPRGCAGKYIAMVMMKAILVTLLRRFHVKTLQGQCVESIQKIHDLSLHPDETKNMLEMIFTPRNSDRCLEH

[17] = target: Androgen receptor (Homo sapiens) (UniProt P10275); experiment: qHTS assay to identify small molecule agonists of the androgen receptor (AR) signaling pathway using the MDA cell line (AID 743040; further: nearly all actives have a fitted effect of over 20% in size)
Chain of Androgen receptor (Homo sapiens) (P10275 whole entry, looked up): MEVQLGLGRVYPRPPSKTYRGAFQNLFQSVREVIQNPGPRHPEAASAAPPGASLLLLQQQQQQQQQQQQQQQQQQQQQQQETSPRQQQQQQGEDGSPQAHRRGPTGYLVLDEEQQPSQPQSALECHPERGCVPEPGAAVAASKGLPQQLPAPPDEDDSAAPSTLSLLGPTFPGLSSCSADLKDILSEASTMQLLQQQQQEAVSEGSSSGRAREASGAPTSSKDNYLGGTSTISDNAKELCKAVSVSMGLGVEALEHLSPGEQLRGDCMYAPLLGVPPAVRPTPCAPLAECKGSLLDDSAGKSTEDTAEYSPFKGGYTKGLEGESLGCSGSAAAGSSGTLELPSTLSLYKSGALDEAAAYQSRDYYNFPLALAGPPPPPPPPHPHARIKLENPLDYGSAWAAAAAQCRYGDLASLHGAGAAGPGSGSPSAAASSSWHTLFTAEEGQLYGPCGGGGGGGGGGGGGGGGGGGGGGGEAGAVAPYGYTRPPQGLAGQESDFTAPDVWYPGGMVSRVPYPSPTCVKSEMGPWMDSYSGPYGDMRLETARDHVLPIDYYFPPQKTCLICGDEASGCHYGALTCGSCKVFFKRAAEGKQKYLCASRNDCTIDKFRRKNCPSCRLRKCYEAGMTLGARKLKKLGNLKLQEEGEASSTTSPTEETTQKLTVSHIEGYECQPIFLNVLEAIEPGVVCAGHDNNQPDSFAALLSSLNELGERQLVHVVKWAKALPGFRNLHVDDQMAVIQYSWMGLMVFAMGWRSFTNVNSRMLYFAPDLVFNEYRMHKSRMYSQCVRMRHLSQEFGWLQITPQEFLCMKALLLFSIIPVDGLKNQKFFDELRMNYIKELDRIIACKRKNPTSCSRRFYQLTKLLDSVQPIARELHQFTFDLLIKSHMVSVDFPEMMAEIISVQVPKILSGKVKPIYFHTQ
How it was run: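 Agonist activity is measured as luciferase luminescence in human MDA-kb2 cells whose MMTV reporter responds to both AR and GR. Compounds in DMSO incubate 16 h at 37C, 0% CO2, and ONE-Glo is read after 30 min.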

[18] = target: Androgen receptor (Homo sapiens) (UniProt P10275); experiment: qHTS assay to identify small molecule antagonists of the androgen receptor (AR) signaling pathway using the MDA cell line (AID 743042; further: nearly all actives have a fitted effect of over 55% in size)
How it was run: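 MDA-kb2 cells (human breast carcinoma, stably carrying an MMTV-luciferase reporter responsive to AR and GR) were plated at 3,000 cells/well and preincubated 5 hr at 37C, then given compound plus R1881 agonist for 16 h. ONE-Glo luminescence was read.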

[19] = target: Androgen receptor (Homo sapiens) (UniProt P10275); experiment: qHTS assay to identify small molecule agonists of the androgen receptor (AR) signaling pathway (AID 743036; active means well fitted activation curve with a large enough effect in the signal ratio in the repeat runs, with a control signal flat, not every such curve was filed as active; the % refers to the signal ratio)
How it was run: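 Beta-lactamase under UAS control, stably integrated in HEK293 GripTite cells, reports receptor activation. After 16 h compound treatment, cells received FRET substrate for 2 h at room temperature before fluorescence reading.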

[20] = target: Androgen receptor (Homo sapiens) (UniProt P10275); experiment: qHTS assay to identify small molecule antagonists of the androgen receptor (AR) signaling pathway (AID 743035; active means well fitted inhibition curve with a large enough effect in the signal ratio in the repeat runs, not every such curve was filed as active; the % refers to the signal ratio)
How it was run: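 Steps: seed AR-UAS-bla GripTite HEK293 cells, incubate 4 h at 37C; pin in test compound, then add agonist R1881; incubate 16 h at 37C; add LiveBLAzer B/G FRET substrate, 2 h at room temperature; read fluorescence.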

| SMILES | Potency [1] | Potency [2] | Potency [3] | Potency [4] | Potency [5] | Potency [6] | Potency [7] | Potency [8] | outcome [9] | Potency [10] | outcome [11] | Potency [12] | Potency [13] | Potency [14] | Potency [15] | Potency [16] | outcome [17] | Potency [18] | outcome [19] | Potency [20] |
| --- | --- | --- | --- | --- | --- | --- | --- | --- | --- | --- | --- | --- | --- | --- | --- | --- | --- | --- | --- | --- |
| CC(=O)c1cccnc1 | inactive | inactive | inactive | inactive | inactive | inactive | inactive | inactive | inactive | inactive | inactive | inactive | inactive | inactive | inactive | inactive | – | – | – | – |
| CC(C(=O)O)c1ccc2c(c1)Cc1cccnc1O2 (stereo unspecified) | inactive | inactive | inactive | inactive | inactive | inactive | inactive | – | inactive | – | inactive | – | – | – | inactive | inactive | inactive | inactive | – | – |
| CCCOC(C)=O | inactive | inactive | inactive | inactive | inactive | inactive | – | inactive | inactive | inactive | inactive | inactive | inactive | inactive | inactive | inactive | inactive | inactive | inactive | – |
| OCCc1ccncc1 | inactive | inactive | inactive | inactive | inactive | inactive | inactive | inactive | inactive | inactive | inactive | inactive | inactive | – | inactive | – | – | – | – | – |
| Nc1ccc(F)cc1F | inactive | inactive | inactive | inactive | inactive | inactive | inactive | – | – | inactive | inactive | inactive | inactive | – | inactive | inactive | inactive | inactive | inactive | inactive |
| CC(=O)Oc1cccc2c1C(=O)c1c(OC(C)=O)cc(C(=O)O)cc1C2=O | inactive | inactive | inactive | inactive | inactive | – | – | inactive | inactive | – | inactive | – | – | – | inactive | inactive | inactive | inactive | – | – |
| Cc1ccc(NC(=O)c2ccc(CN3CCN(C)CC3)cc2)cc1Nc1nccc(-c2cccnc2)n1 | inactive | 15 µM (active) | 11.9 µM (active) | 13.3 µM (active) | inactive | inactive | 21.1 µM (active) | 26.6 µM (active) | – | – | inactive | inactive | inactive | – | – | – | inactive | – | – | – |
| CC(=O)Nc1cccc(N)c1 | inactive | inactive | inactive | inactive | inactive | inactive | inactive | inactive | inactive | inactive | inactive | inactive | inactive | – | inactive | inactive | – | – | – | – |
| CCC[Si](OC)(OC)OC | inactive | inactive | inactive | inactive | inactive | inactive | inactive | inactive | inactive | inactive | inactive | inactive | inactive | – | inactive | inactive | inactive | inactive | inactive | – |
| OCC(O)c1ccccc1 (stereo unspecified) | inactive | inactive | inactive | inactive | inactive | inactive | inactive | inactive | inactive | inactive | inactive | inactive | inactive | inactive | inactive | inactive | – | – | – | – |
| CCOCCn1c(N2CCCN(C)CC2)nc2ccccc21 | inactive | inactive | inactive | inactive | inactive | inactive | inactive | inactive | inactive | – | – | – | – | – | inactive | – | inactive | inactive | – | inactive |
| O=C(O)c1cccc(C(=O)O)c1C(=O)O | inactive | inactive | inactive | inactive | inactive | inactive | – | inactive | inactive | inactive | – | inactive | inactive | inactive | inactive | inactive | inactive | inactive | inactive | inactive |
| O=C(OC1C[C@H]2CC[C@@H](C1)[N+]21CCCC1)C(O)(c1ccccc1)c1ccccc1 (stereo partly specified) | inactive | inactive | inactive | inactive | inactive | inactive | inactive | inactive | inactive | – | – | – | – | – | inactive | inactive | inactive | inactive | inactive | – |
| O=C(O)c1ccc(O)c(O)c1 | inactive | inactive | inactive | inactive | inactive | inactive | – | inactive | inactive | inactive | inactive | inactive | inactive | inactive | inactive | inactive | inactive | inactive | inactive | inactive |
| CC(COc1ccccc1)NC(C)C(O)c1ccc(O)cc1 (stereo unspecified) | inactive | inactive | inactive | inactive | inactive | inactive | inactive | inactive | inactive | inactive | inactive | inactive | inactive | – | inactive | inactive | – | – | – | – |
| FC(F)(Cl)C(F)(Cl)Cl | inactive | inactive | inactive | inactive | inactive | inactive | inactive | – | inactive | inactive | – | inactive | inactive | inactive | inactive | inactive | inactive | inactive | inactive | inactive |
| CCCN(C1CCN(C(=O)C2CCNCC2)CC1)[C@@H]1CCc2ccc(OC)cc2C1 | inactive | 15.4 µM (active) | 15.4 µM (active) | 19.3 µM (active) | inactive | – | 68.6 µM (active) | 54.5 µM (active) | inactive | – | – | – | – | – | – | inactive | inactive | inactive | inactive | – |
| CCCc1nc(C)c2c(=O)[nH]c(-c3cc(S(=O)(=O)N4CCN(CC)CC4)ccc3OCC)nn12 | inactive | inactive | inactive | inactive | inactive | inactive | – | – | – | – | inactive | – | – | – | inactive | inactive | – | inactive | – | inactive |
